The results in this text go back to PubChem BioAssay.

Molecules are shown by their SMILES. Unmarked numbers belong to inactive results. For some assays here: Measured potencies and affinities stand elsewhere. The source made the active and inactive calls. Unless noted, how the calls were made is not given here.

Experiment [1] is described as follows: antimalarial activity against Dd2 strain (AID 2302;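 active means growth inhibition above 50% at the single 2 µM test dose, taken to imply half-maximal potency below 2 µM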;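 further: 0% = DMSO untreated growth and 100% = chloroquine plus artemisinin killed control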). To be noted: P. falciparum Dd2 in RBCs, LDH growth readout, 72 h; at 2 µM; hits give high values.
Experiment [2] in a line: HepG2 cytotoxicity, primary screen, cytotoxicity control for P. falciparum antimalarial project, cell-based, ATP luminescence (AID 2303;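 active means inhibition above 50%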;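 further: 0% = DMSO wells and 100% = digitonin-killed cells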). To be noted: HepG2 viability, 24-48 h, at 10 µM, hits give high values.
For experiment [3], the target named is L-lactate dehydrogenase (Plasmodium falciparum (isolate CDC / Honduras)) (UniProt Q27743). As to the kind of experiment: PfLDH activity inhibition – cell lysate, 3D7 strain, counter-screen for P. falciparum growth inhibition project (AID 2304).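 Further: 0% = vehicle and 100% = reference inhibitor.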 The following applies: P. falciparum 3D7 crude extract, LDH APAD/NBT absorbance; at 2 µM; hits give high values. (Counterscreens check selectivity or assay interference.)

Experiment [4] in a line: inhibition of 3D7 malaria parasite growth – strain 3D7 (AID 2306).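 Further: 0% = DMSO wells and 100% = chloroquine plus artemisinin control wells.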 The following applies: P. falciparum 3D7 erythrocytic growth, LDH absorbance, 72 h; at 2 µM; hits give high values.
For experiment [5], the target named is Calcium-dependent protein kinase 1 (Plasmodium falciparum (isolate 3D7)) (UniProt P62344). As to the kind of experiment: PfCDPK1 kinase inhibitors, biochemical, TCAMS library (AID 1159585; cut-off not given, nearly all actives have IC50 up to about 0.98 µM;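 further: inhibitors leave more ATP so luminescence rises with inhibition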). The following applies: recombinant PfCDPK1, Kinase-Glo ATP depletion luminescence.
Experiment [6] concerns the target Plasmodium falciparum protein kinase 6 (PK6, PF3D7_1337100) (UniProt Q8IDW1). As to the kind of experiment: PfPK6 kinase inhibitors, biochemical, TCAMS library (AID 1159586). The following applies: recombinant PfPK6, Kinase-Glo ATP depletion luminescence. In general terms: In Kinase-Glo more light means more ATP remaining.
Experiment [7] concerns the target Protein kinase 7 (PK7), Plasmodium falciparum 3D7 (PF3D7_0213400) (UniProt Q7YTF7). Nature of the experiment: inhibition of Plasmodium PK7 catalytic activity – biochemical, TCAMS antimalarial set, Kinase-Glo luminescence (AID 1159587). To be noted: recombinant PfPK7, Kinase-Glo ATP depletion luminescence.
For experiment [8], the target named is Calcium-dependent protein kinase 4 (Plasmodium falciparum (isolate 3D7)) (UniProt Q8IBS5). Nature of the experiment: PfCDPK4 kinase inhibitors, biochemical, TCAMS library (AID 1159588; cut-off not given, nearly all actives have IC50 up to about 0.91 µM). The following applies: recombinant PfCDPK4, Kinase-Glo ATP depletion luminescence.
Chain of Calcium-dependent protein kinase 4 (Plasmodium falciparum (isolate 3D7)) (Q8IBS5 whole entry, looked up): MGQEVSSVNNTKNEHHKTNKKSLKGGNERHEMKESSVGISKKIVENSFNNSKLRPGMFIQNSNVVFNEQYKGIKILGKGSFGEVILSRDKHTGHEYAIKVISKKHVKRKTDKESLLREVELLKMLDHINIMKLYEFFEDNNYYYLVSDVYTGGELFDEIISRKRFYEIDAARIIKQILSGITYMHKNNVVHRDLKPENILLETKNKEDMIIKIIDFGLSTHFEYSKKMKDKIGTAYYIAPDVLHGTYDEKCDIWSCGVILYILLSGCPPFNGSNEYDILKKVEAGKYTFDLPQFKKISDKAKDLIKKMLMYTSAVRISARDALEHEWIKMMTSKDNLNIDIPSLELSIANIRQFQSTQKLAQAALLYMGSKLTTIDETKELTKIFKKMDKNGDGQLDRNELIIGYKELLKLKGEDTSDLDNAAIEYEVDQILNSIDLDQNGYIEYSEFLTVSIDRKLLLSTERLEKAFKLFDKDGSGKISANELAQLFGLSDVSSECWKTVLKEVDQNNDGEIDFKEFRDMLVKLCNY

Chain of Calcium-dependent protein kinase 1 (Plasmodium falciparum (isolate 3D7)) (P62344 whole entry, looked up): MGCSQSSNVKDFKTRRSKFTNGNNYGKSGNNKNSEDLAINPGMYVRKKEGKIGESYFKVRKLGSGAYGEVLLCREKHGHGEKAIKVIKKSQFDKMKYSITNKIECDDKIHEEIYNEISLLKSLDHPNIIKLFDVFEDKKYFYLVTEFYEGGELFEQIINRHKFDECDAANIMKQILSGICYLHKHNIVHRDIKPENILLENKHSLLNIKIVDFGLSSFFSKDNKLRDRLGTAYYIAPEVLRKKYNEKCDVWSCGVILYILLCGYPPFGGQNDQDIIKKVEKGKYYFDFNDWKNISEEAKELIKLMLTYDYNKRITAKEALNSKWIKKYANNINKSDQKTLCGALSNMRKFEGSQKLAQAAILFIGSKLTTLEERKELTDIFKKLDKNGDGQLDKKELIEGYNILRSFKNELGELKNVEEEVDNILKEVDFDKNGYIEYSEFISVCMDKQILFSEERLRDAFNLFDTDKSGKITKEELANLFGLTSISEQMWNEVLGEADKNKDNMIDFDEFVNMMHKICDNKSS
Chain of L-lactate dehydrogenase (Plasmodium falciparum (isolate CDC / Honduras)) (Q27743 whole entry, looked up): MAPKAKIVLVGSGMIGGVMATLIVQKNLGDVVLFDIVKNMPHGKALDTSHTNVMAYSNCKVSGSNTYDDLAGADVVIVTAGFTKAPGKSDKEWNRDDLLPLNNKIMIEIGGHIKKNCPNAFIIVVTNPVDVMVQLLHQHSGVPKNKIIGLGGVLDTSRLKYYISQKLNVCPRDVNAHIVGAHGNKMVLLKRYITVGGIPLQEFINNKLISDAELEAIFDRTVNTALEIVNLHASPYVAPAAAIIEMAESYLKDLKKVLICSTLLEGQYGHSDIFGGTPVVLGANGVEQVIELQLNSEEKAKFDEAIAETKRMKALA
Chain of Protein kinase 7 (PK7), Plasmodium falciparum 3D7 (PF3D7_0213400) (Q7YTF7 1-343): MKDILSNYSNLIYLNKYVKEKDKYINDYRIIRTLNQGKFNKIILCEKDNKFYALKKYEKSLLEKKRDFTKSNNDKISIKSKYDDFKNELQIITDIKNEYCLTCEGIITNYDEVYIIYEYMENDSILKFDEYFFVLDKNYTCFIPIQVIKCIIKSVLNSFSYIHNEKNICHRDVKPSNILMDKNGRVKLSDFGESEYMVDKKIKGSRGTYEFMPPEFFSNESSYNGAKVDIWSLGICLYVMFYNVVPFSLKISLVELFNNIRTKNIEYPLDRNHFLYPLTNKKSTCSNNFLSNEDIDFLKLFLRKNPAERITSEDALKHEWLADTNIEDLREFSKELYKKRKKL
Chain of Plasmodium falciparum protein kinase 6 (PK6, PF3D7_1337100) (Q8IDW1 1-305): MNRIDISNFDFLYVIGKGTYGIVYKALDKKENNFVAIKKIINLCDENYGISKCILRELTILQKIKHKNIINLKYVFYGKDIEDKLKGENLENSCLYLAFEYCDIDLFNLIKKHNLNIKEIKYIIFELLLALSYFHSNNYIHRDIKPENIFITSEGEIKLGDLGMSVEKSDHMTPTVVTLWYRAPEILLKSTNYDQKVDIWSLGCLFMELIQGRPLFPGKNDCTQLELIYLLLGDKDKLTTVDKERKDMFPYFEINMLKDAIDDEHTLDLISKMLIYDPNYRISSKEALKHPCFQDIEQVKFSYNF

One may read the inhibition as the relative decrease from the control value, in per cent. Consider `CCc1nnc2sc(-c3cccc(NC(=O)c4ccc(C)c([N+](=O)[O-])c4)c3)nn12`, for which the growth inhibition in experiment [1] is 46%; in experiment [4], 82% (active). In addition, the inhibition was 10% in experiment [2] and 4% in experiment [3]. Further, the outcome in experiment [5], in experiment [6], in experiment [7] and in experiment [8] was inactive.
In the case of `Cc1cc(CN2CC[C@H](NC(=O)c3ccc(Cl)c(Cl)c3)C2)ccc1OC1CCN(C)C1` (some centres not stated), the growth inhibition in experiment [1] was 24%; in experiment [4], 101% (active). The figures for the inhibition in experiment [2] and in experiment [3] were 71% (active) and -3%, respectively. For the same compound, the result in experiment [5], in experiment [6], in experiment [7] and in experiment [8] was inactive.
Take `O=C(/C=C/c1ccc(Cl)c(Cl)c1)NCCCCN1CCCN(C(=O)Nc2ccc(F)c(Cl)c2)CC1`: the growth inhibition is 2% in experiment [1] and 87% (active) in experiment [4]. The inhibition is 69% (active) in experiment [2] and 1% in experiment [3]. Besides, the result in experiment [5], in experiment [6], in experiment [7] and in experiment [8] was inactive.
With `Cc1cccc2[nH]c(-c3ccc(-c4ccc(CNCC5CCCO5)cc4)cc3)nc12` (configuration not stated), the values for the growth inhibition in experiment [1] and in experiment [4] were 81% (active) and 101% (active), respectively. The inhibition in experiment [2] is 36%; in experiment [3], -4%. In addition, the outcome in experiment [5], in experiment [6], in experiment [7] and in experiment [8] was inactive.
On to `c1cc(CN2CCCCC2)cc(OCCCNc2ccnc3ccccc23)c1`, for which the figures for the growth inhibition in experiment [1] and in experiment [4] were 99% (active) and 100% (active), respectively. Further, the inhibition is 48% in experiment [2] and -1% in experiment [3]. Besides, the result in experiment [5], in experiment [6], in experiment [7] and in experiment [8] was inactive.
`COc1ccccc1CNC(=O)c1cc(OC)c(OC)cc1NC(=O)c1cccs1`: the growth inhibition is 71% (active) in experiment [1] and 88% (active) in experiment [4]. Further, the inhibition in experiment [2] is 12%; in experiment [3] it was 3%. Moreover, the result in experiment [5], in experiment [6], in experiment [7] and in experiment [8] was inactive.
On to `O=C(Nc1cc(F)cc(F)c1)N1CCOC(CCN2CCC(c3ccccc3)CC2)(c2ccc(Cl)c(Cl)c2)C1` (configuration not stated), for which the values for the growth inhibition in experiment [1] and in experiment [4] were 69% (active) and 91% (active), respectively. In addition, the figures for the inhibition in experiment [2] and in experiment [3] were 31% and 0%, respectively. The result in experiment [5], in experiment [6], in experiment [7] and in experiment [8] was inactive.
Regarding `Cc1cc(Cl)c(S(=O)(=O)NC(C)(C)C)cc1OCC(=O)NC1CCCCC1`, the results for the growth inhibition in experiment [1] and in experiment [4] were 53% (active) and 93% (active), respectively. Moreover, the inhibition was 10% in experiment [2] and -5% in experiment [3]. Besides, the outcome in experiment [5], in experiment [6], in experiment [7] and in experiment [8] was inactive.
Take `CC(C)NCc1cccc(-c2cccc(-c3nc4ccccc4[nH]3)c2)c1`: the growth inhibition was 22% in experiment [1] and 100% (active) in experiment [4]. For the same compound, the inhibition in experiment [2] is 11%; in experiment [3], -2%. For the same compound, the outcome in experiment [5], in experiment [6], in experiment [7] and in experiment [8] was inactive.
As to `COc1ccc(-c2ccc(CNCc3ccc(F)cc3)cc2)cc1S(=O)(=O)NCCN1CCCC1`, the growth inhibition in experiment [1] was 33%; in experiment [4], 98% (active). For the same compound, the inhibition is 24% in experiment [2] and 3% in experiment [3]. The result in experiment [5], in experiment [6], in experiment [7] and in experiment [8] was inactive.
As to `O=C(Nc1cccc(-c2cccc(-c3nc4ccccc4[nH]3)c2)c1)c1cccnc1`, the growth inhibition is 14% in experiment [1] and 95% (active) in experiment [4]. For the same compound, the inhibition in experiment [2] was 12%; in experiment [3] it was -3%. Further, the outcome in experiment [5], in experiment [6], in experiment [7] and in experiment [8] was inactive.
Take `CCCC(CNCc1cccc(OC(F)(F)C(F)F)c1)CNc1cc(=O)c2ccccc2[nH]1` (configuration not stated): the growth inhibition in experiment [1] is 94% (active); in experiment [4] it was 101% (active). Moreover, the results for the inhibition in experiment [2] and in experiment [3] were -1% and 1%, respectively. The outcome in experiment [5], in experiment [6], in experiment [7] and in experiment [8] was inactive.
`COc1ccc(CN(C)CC(O)COc2ccc(NC(=O)c3cccc4c(=O)c5cccc(OC)c5[nH]c34)cc2)cc1OC` (configuration not stated): the growth inhibition in experiment [1] is 65% (active); in experiment [4], 93% (active). Besides, the inhibition in experiment [2] is 72% (active); in experiment [3] it was -3%. Also, the outcome in experiment [5], in experiment [6], in experiment [7] and in experiment [8] was inactive.
With `O=C(/C=C/c1ccc(Cl)c(Cl)c1)NCCCCCCN1CCCN(C(=O)Nc2cccc(Cl)c2)CC1`, the growth inhibition is 2% in experiment [1] and 94% (active) in experiment [4]. The figures for the inhibition in experiment [2] and in experiment [3] were 26% and 0%, respectively. For the same compound, the outcome in experiment [5], in experiment [6], in experiment [7] and in experiment [8] was inactive.
For `Cc1nc(N)nc(N)c1C#CC1CCCC1`, the growth inhibition in experiment [1] was 2%; in experiment [4], 96% (active). Further, the inhibition in experiment [2] was 68% (active); in experiment [3], 4%. Moreover, the outcome in experiment [5], in experiment [6], in experiment [7] and in experiment [8] was inactive.
Consider `O=C(NC(Nc1ccc([N+](=O)[O-])cc1)C(Cl)(Cl)Cl)c1ccc(Cl)cc1` (configuration not stated), for which the growth inhibition in experiment [1] is 94% (active); in experiment [4] it was 98% (active). Besides, the inhibition in experiment [2] is 21%; in experiment [3], 4%. Further, the outcome in experiment [5], in experiment [6], in experiment [7] and in experiment [8] was inactive.
Regarding `CN(C)CCNCc1cccc(-c2cccc(-c3nc4ccccc4[nH]3)c2)c1`, the growth inhibition in experiment [1] is 63% (active); in experiment [4] it was 101% (active). Besides, the inhibition is 7% in experiment [2] and -3% in experiment [3]. The result in experiment [5], in experiment [6], in experiment [7] and in experiment [8] was inactive.
For the compound `CCN(CC)C(=NC(N)=NCCCCCCN=C(N)N=C(Nc1ccc(Cl)cc1)N(CC)CC)Nc1ccc(Cl)cc1`, the growth inhibition in experiment [1] was 96% (active); in experiment [4] it was 97% (active). The values for the inhibition in experiment [2] and in experiment [3] were 1% and 8%, respectively. The outcome in experiment [5], in experiment [6], in experiment [7] and in experiment [8] was inactive.
Regarding `CCN(CCCN1CCCCC1)c1cc(C)nc(Nc2cccc(C(F)(F)F)c2)n1`, the growth inhibition in experiment [1] is 88% (active); in experiment [4], 102% (active). Further, the figures for the inhibition in experiment [2] and in experiment [3] were 25% and 5%, respectively. Further, the result in experiment [5], in experiment [6], in experiment [7] and in experiment [8] was inactive.
